The supplement of paper PMC4466140

Target: ScBbc1
Assay: SPOT peptide array binding signal intensity (averaged, normalized) (arbitrary units (background-subtracted, floor 0; scale differs between SH3 domains)); higher = stronger binding of the SH3 domain to the peptide
Outline: (§1)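 Spot intensities were captured after detection with anti-GST antibody, an HRP-linked anti-mouse secondary and luminol, and quantified with Genespotter. The probes were GST-fused SH3 domains from four yeast species, produced in E. coli BL21(DE3), purified on glutathione Sepharose and incubated at 10 μg/ml overnight at 4°C on cellulose-bound synthetic 15-mer peptides with cysteines replaced by serines. Binding signal is the normalized, background-subtracted spot intensity averaged over replicates, and its arbitrary units differ between domains.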

Binder	SPOT peptide array binding signal intensity
VRVKKRPLIRPLNSS	82

Target: ScBem1-D1
Assay: as above
Outline: as §1

Binder	SPOT peptide array binding signal intensity
VRVKKRPLIRPLNSS	70

Target: ScBzz1-D1
Assay: as above
Outline: as §1

Binder	SPOT peptide array binding signal intensity
VRVKKRPLIRPLNSS	11.5

Target: ScBzz1-D2
Assay: as above
Outline: as §1

Binder	SPOT peptide array binding signal intensity
VRVKKRPLIRPLNSS	11

Target: ScCyk3
Assay: as above
Outline: as §1

Binder	SPOT peptide array binding signal intensity
VRVKKRPLIRPLNSS	91.5

Target: ScFus1
Assay: as above
Outline: as §1

Binder	SPOT peptide array binding signal intensity
VRVKKRPLIRPLNSS	156

Target: ScHof1
Assay: as above
Outline: as §1

Binder	SPOT peptide array binding signal intensity
VRVKKRPLIRPLNSS	0.75

Target: ScHse1
Assay: as above
Outline: as §1

Binder	SPOT peptide array binding signal intensity
VRVKKRPLIRPLNSS	1480

Target: ScLsb1
Assay: as above
Outline: as §1

Binder	SPOT peptide array binding signal intensity
VRVKKRPLIRPLNSS	57.8

Target: ScLsb2
Assay: as above
Outline: as §1

Binder	SPOT peptide array binding signal intensity
VRVKKRPLIRPLNSS	5.5

Target: ScLsb3
Assay: as above
Outline: as §1

Binder	SPOT peptide array binding signal intensity
VRVKKRPLIRPLNSS	312

Target: ScLsb4
Assay: as above
Outline: as §1

Binder	SPOT peptide array binding signal intensity
VRVKKRPLIRPLNSS	19

Target: ScMyo3
Assay: as above
Outline: as §1

Binder	SPOT peptide array binding signal intensity
VRVKKRPLIRPLNSS	3

Target: ScMyo5
Assay: as above
Outline: as §1

Binder	SPOT peptide array binding signal intensity
VRVKKRPLIRPLNSS	1.5

Target: ScNbp2
Assay: as above
Outline: as §1

Binder	SPOT peptide array binding signal intensity
VRVKKRPLIRPLNSS	312

Target: ScPex13
Assay: as above
Outline: as §1

Binder	SPOT peptide array binding signal intensity
VRVKKRPLIRPLNSS	0.25

Target: ScRvs167
Assay: as above
Outline: as §1

Binder	SPOT peptide array binding signal intensity
VRVKKRPLIRPLNSS	15.5

Target: ScSho1
Assay: as above
Outline: as §1

Binder	SPOT peptide array binding signal intensity
VRVKKRPLIRPLNSS	386

Target: ScSla1-D1-D2
Assay: as above
Outline: as §1

Binder	SPOT peptide array binding signal intensity
VRVKKRPLIRPLNSS	330

Target: ScSla1-D3
Assay: as above
Outline: as §1

Binder	SPOT peptide array binding signal intensity
VRVKKRPLIRPLNSS	16

Target: SpAbp1-D1
Assay: as above
Outline: as §1

Binder	SPOT peptide array binding signal intensity
VRVKKRPLIRPLNSS	388

Target: SpBbc1
Assay: as above
Outline: as §1

Binder	SPOT peptide array binding signal intensity
VRVKKRPLIRPLNSS	9.75

Target: SpBzz1-D1
Assay: as above
Outline: as §1

Binder	SPOT peptide array binding signal intensity
VRVKKRPLIRPLNSS	150

Target: SpBzz1-D2
Assay: as above
Outline: as §1

Binder	SPOT peptide array binding signal intensity
VRVKKRPLIRPLNSS	≤ 0

Target: SpCyk3
Assay: as above
Outline: as §1

Binder	SPOT peptide array binding signal intensity
VRVKKRPLIRPLNSS	≤ 0

Target: SpHof1
Assay: as above
Outline: as §1

Binder	SPOT peptide array binding signal intensity
VRVKKRPLIRPLNSS	188

Target: SpHof1-2
Assay: as above
Outline: as §1

Binder	SPOT peptide array binding signal intensity
VRVKKRPLIRPLNSS	12.5

Target: SpHof1-3
Assay: as above
Outline: as §1

Binder	SPOT peptide array binding signal intensity
VRVKKRPLIRPLNSS	373

Target: SpHse1
Assay: as above
Outline: as §1

Binder	SPOT peptide array binding signal intensity
VRVKKRPLIRPLNSS	279

Target: SpLsb1
Assay: as above
Outline: as §1

Binder	SPOT peptide array binding signal intensity
VRVKKRPLIRPLNSS	14.5

Target: SpLsb4
Assay: as above
Outline: as §1

Binder	SPOT peptide array binding signal intensity
VRVKKRPLIRPLNSS	135

Target: SpMyo1
Assay: as above
Outline: as §1

Binder	SPOT peptide array binding signal intensity
VRVKKRPLIRPLNSS	5.5

Target: SpNbp2
Assay: as above
Outline: as §1

Binder	SPOT peptide array binding signal intensity
VRVKKRPLIRPLNSS	773

Target: SpPex13
Assay: as above
Outline: as §1

Binder	SPOT peptide array binding signal intensity
VRVKKRPLIRPLNSS	17

Target: SpRvs167
Assay: as above
Outline: as §1

Binder	SPOT peptide array binding signal intensity
VRVKKRPLIRPLNSS	3.67

Target: SpSla1-D1-D2
Assay: as above
Outline: as §1

Binder	SPOT peptide array binding signal intensity
VRVKKRPLIRPLNSS	≤ 0

Target: SpSla1-D3
Assay: as above
Outline: as §1

Binder	SPOT peptide array binding signal intensity
VRVKKRPLIRPLNSS	2
